Compounds with a hit are over-represented: about 14% of the library has one in this group of screens.
AID923: qHTS Assay for Allosteric/Competitive Inhibitors of Caspase-1: Spectroscopic Profiling in AFC Spectral Region | Potency, µM (series often up to 57.5 µM), without a hit: at the top dose fluorescence increase, hits mostly activators | 75,000 compounds, 1.1% hits | compound fluorescence, AFC spectral region (405/520 nm) | AID 923, 2007; further: potency means the concentration at half of the fitted maximal effect; 0% is about no effect
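Baseline compound fluorescence (AFC region, 405 nm ex/520 nm em) taken from the intercept of kinetic reads with 50 nM caspase-1 and 5 uM Ac-WEHD-AFC; normalized to an on-plate AFC standard curve; compounds titrated up to 57 uM.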
4MU fluor: compounds fluorescent in 4-MU spectral region. compound autofluorescence, 340/450 nm, 4-MU equivalents; active compounds read high. max dye-equivalent concentration, M. 59,000 compounds, 11% hits. AID 589; in the data active means max dye-equivalent concentration above about 10 nM; inconclusive means mostly about 1.1 nM to 9.6 nM
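Compounds in 100 mM Tris, pH 8.0, sat 15 min at room temperature before fluorescence was read at 340 nm excitation/450 nm emission; a per-plate six-point 4-MU standard curve converted signals to dye-equivalent concentration at each compound concentration.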
A350 fluor: compounds fluorescent in Alexa 350 spectral region; Compound autofluorescence, 340/450 nm, Alexa 350 dye-equivalents; active compounds read high; max dye-equivalent concentration, M; 59,000 compounds, 11% hits; in the data active means max dye-equivalent concentration above about 10 nM; inconclusive means mostly about 1.1 nM to 9.6 nM
HSD17B inhib: HSD17B dehydrogenase inhibition. 75,000 compounds, 7.6% hits. recombinant HSD17B10, NADH fluorescence kinetic. Potency, µM (highest dose often 57.1 µM), inactives show at the top dose activity change, negative = inhibition, usual class: inhibitors. AID 893;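 further: the protocol describes HADH2 (HSD17B10) and not the HSD17B4 of the title; potency means the concentration at half of the fitted maximal effect; on the % scale 0 is the no-effect control and ±100 the full control effect; nearly all actives have a fitted effect of over 70% in size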
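Enzyme plus compound, 15 min room temperature; substrate mix added (NAD+ 1 mM, beta-hydroxybutyryl-CoA 90 uM final); plates read kinetically for NADH fluorescence. HADH2 was His-tagged, E. coli-derived, 20 nM.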
CRE Fsk mod: modulators of forskolin-stimulated CRE signaling in CHO cells; CHO CRE-bla reporter (cAMP response element driving beta-lactamase), forskolin EC10, beta-lactamase ratio; Potency, µM (top dose mostly 38.2 µM), without a hit: at the top dose activity change, negative = inhibition, actives largely listed as activators; 71,000 compounds, 2.5% hits; AID 662; active means well fitted activation curve with a large enough effect in the signal ratio, with a control signal flat, not every such curve was filed as active; inconclusive means small, poorly fitted or top-dose-only effect, or effect the other way, or a change in a side signal; the % refers to the signal ratio; further: potency means the concentration at half of the fitted maximal effect; % of control where 0% means no effect
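Beta-lactamase reporter under a cAMP responsive element in CHO cells; compounds tested in titration series against EC10 NKH 477, 3 h at 37 °C. Read-out: CCF4 FRET ratio 460nm/530nm (excitation 405nm) giving %Activity, fitted to AC50.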
HADH2 inh: blocks human hydroxyacyl-CoA dehydrogenase type II; Q99714; recombinant HADH2, NADH fluorescence, beta-hydroxybutyryl-CoA; Potency, µM (highest dose often 57.1 µM), without a hit: at the top dose activity change, negative = inhibition, usual class: inhibitors; 73,000 compounds, 3.4% hits; AID 886; further: potency means the concentration at half of the fitted maximal effect; on the % scale 0 is the no-effect control and ±100 the full control effect; nearly all actives have a fitted effect of over 60% in size
Target sequence (Q99714 whole entry, looked up, one chain of several): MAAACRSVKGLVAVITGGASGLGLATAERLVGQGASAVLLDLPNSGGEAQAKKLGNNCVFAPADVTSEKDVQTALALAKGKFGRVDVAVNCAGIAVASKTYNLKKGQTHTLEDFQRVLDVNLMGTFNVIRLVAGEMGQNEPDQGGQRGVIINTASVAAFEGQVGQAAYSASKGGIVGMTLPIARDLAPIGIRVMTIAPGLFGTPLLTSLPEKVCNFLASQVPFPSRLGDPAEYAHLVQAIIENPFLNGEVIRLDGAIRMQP
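Buffer 100 mM Tris-HCl pH 9.0/0.01% Tween-20; HADH2 20 nM; NAD+ 1 mM; beta-hydroxybutyryl-CoA 90 uM (all final). 15 min cpd preincubation, RT.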
* hit, by the source's call; [ ] = another dose, or the depositor's remark. Unless noted, the call rests on the fitted dose curve; in most records, active means well fitted curve in the direction sought with a large enough effect; inconclusive means small, poorly fitted or top-dose-only effect, or another doubt; inactive means no such curve, though single readings can be large; an effect the other way counts as inactive or inconclusive.

For CCCc1nc(N2CCCC2)c(C#N)c2c1CCCC2 the results were 4MU fluor 1.1e-07M* and A350 fluor 1.2e-07M*.
c1cc(-c2sc(-c3ccncc3)c(-c3ccncc3)c2-c2ccncc2)ccn1 was read as AID923 -1%[11.5 µM], 4MU fluor 1.2e-07M*, A350 fluor 1.3e-07M*, HSD17B inhib 6%[11.4 µM], CRE Fsk mod 0%[7.6 µM] and HADH2 inh 14%[11.4 µM].
For COCCn1c(C)cc(C(=O)COC(=O)c2ccc(-n3nc(C)cc3C)cc2)c1C the results were AID923 0%, 4MU fluor inactive, A350 fluor inactive, HSD17B inhib 2%, CRE Fsk mod -2% and HADH2 inh 10%.
`COc1ccc(CNc2nc3c(c(C(F)(F)F)n2)CCCCC3)cc1` gave AID923 1%, 4MU fluor inactive, A350 fluor inactive, HSD17B inhib 25µM*, CRE Fsk mod inconclusive and HADH2 inh -5%.
For CCOC(=O)c1ccc(S(=O)(=O)NC2CCCCCCC2)n1C the results were AID923 2%, 4MU fluor inactive, A350 fluor inactive, HSD17B inhib 1%, CRE Fsk mod 7% and HADH2 inh 6%.
COC(=O)CN(c1ccccn1)S(=O)(=O)c1ccccc1 was read as AID923 0%, 4MU fluor inactive, A350 fluor inactive, HSD17B inhib 25µM*, CRE Fsk mod -2% and HADH2 inh inconclusive.
Screening O=C1c2ccccc2S(=O)(=O)N1CC(O)Cn1ccc2ccccc21 (stereo unspecified) returned AID923 0%, 4MU fluor inactive, A350 fluor inactive, HSD17B inhib 7%, CRE Fsk mod -15% and HADH2 inh 12%.
Screening CCOC(=O)CNC(=O)CSc1nc(N(C)C)nc(N2CCOCC2)n1 returned AID923 0%, 4MU fluor inactive, A350 fluor inactive, HSD17B inhib 15%, CRE Fsk mod inconclusive and HADH2 inh 4%.
Cc1cn2c(-c3ccncc3)nnc2s1 was read as 4MU fluor inactive and A350 fluor inactive.
CCOC(=O)C1=C(CNCc2ccc(C)cc2)NC(=O)NC1c1ccc(OC)cc1 (stereo unspecified) was read as AID923 3%, 4MU fluor inactive, A350 fluor inactive, HSD17B inhib -1%, CRE Fsk mod inconclusive and HADH2 inh 15%.
Cc1cc(NC(=O)COC(=O)C2CCN(S(=O)(=O)c3ccc(Cl)cc3)CC2)no1 was read as AID923 -2%, 4MU fluor inactive, A350 fluor inactive, HSD17B inhib 5%, CRE Fsk mod inconclusive and HADH2 inh 8%.
CC(=O)N1CCC2(CCCN(c3ccccn3)C2)CC1 was read as AID923 2%, 4MU fluor inactive, A350 fluor inactive, HSD17B inhib 32µM*, CRE Fsk mod -3% and HADH2 inh 14%.
O=C(NC1CC1)C1CCC(=O)N1C1CCCC1 (stereo unspecified) was read as AID923 -2%, 4MU fluor inactive, A350 fluor inactive, HSD17B inhib 5%, CRE Fsk mod 9% and HADH2 inh 3%.
Screening C=CCn1cc(C(=O)NCCCOC)c(=O)c2cc(S(=O)(=O)N(CC)CC)ccc21 returned AID923 1%, 4MU fluor 3.9e-08M*, A350 fluor inconclusive, HSD17B inhib inconclusive, CRE Fsk mod inconclusive and HADH2 inh -7%.
`C=CCNc1ncnc2c1[nH]c1ccc(C)cc12` gave AID923 -3%, 4MU fluor 2.1e-08M*, A350 fluor 2.8e-08M*, HSD17B inhib 32µM*, CRE Fsk mod 14% and HADH2 inh -3%.
Screening O=C(CCC1N=C2c3ccccc3N=C(SCc3ccc(Cl)cc3)N2C1=O)NCc1ccco1 (stereo unspecified) returned AID923 2%, 4MU fluor 3.7e-08M*, A350 fluor 3.1e-08M*, HSD17B inhib inconclusive, CRE Fsk mod inconclusive and HADH2 inh inconclusive.
O=c1[nH]cnc2nc(-c3ccccc3)c(-c3ccccc3)nc12 was read as AID923 4%, 4MU fluor 1.4e-06M*, A350 fluor 1.3e-06M*, HSD17B inhib 32µM*, CRE Fsk mod inconclusive and HADH2 inh 32µM*.
Screening O=C(c1ccncc1)N1CCC2(CC1)CN(c1ccc(-c3ccccc3)cc1)C2 returned AID923 -1%, 4MU fluor inactive, A350 fluor inactive, HSD17B inhib -12%, CRE Fsk mod -11% and HADH2 inh 11%.
`COC(=O)CCC(=O)N1CCc2cc(S(=O)(=O)N3CCN(c4ccccc4Cl)CC3)ccc21` gave AID923 -1%, 4MU fluor inactive, A350 fluor inactive, HSD17B inhib 16%, CRE Fsk mod 9% and HADH2 inh 18%.
`Cc1ccc(NC(=O)CN(C)S(=O)(=O)c2cccc3nsnc23)cc1C` gave AID923 -5%, 4MU fluor inactive, A350 fluor inactive, HSD17B inhib -4%, CRE Fsk mod inconclusive and HADH2 inh -2%.
`COC(=O)C1=C(C)NC(=O)C1(Nc1nccs1)C(F)(F)F` (stereo unspecified) gave AID923 0%, 4MU fluor inconclusive, A350 fluor inconclusive, HSD17B inhib 32µM*, CRE Fsk mod 6% and HADH2 inh -17%.
For O=C(Nc1ccccc1F)N(CCCN1CCOCC1)Cc1cc2cc3c(cc2[nH]c1=O)OCCO3 the results were AID923 2%, 4MU fluor 2.4e-07M*, A350 fluor 2e-07M*, HSD17B inhib 25µM*, CRE Fsk mod inconclusive and HADH2 inh inconclusive.
`CCN(CC)CCNC(=O)CCCCn1c(=S)[nH]c2c([nH]c3ccc(OC)cc32)c1=O` gave AID923 -1%, 4MU fluor 2.8e-08M*, A350 fluor 3e-08M*, HSD17B inhib 25µM*, CRE Fsk mod -2% and HADH2 inh inconclusive.
O=C(Nc1ccc(-c2nc3ncccc3o2)cc1)c1ccco1 was read as AID923 0%, 4MU fluor 4.8e-07M*, A350 fluor 3.7e-07M*, HSD17B inhib 20µM*, CRE Fsk mod -1% and HADH2 inh 32µM*.
`COc1ccccc1N1CC(O)=C(c2nc3ccccc3c(=O)[nH]2)C1=N` gave AID923 1%, 4MU fluor inconclusive, A350 fluor 1.1e-08M*, HSD17B inhib 32µM*, CRE Fsk mod 18% and HADH2 inh 235%.

Source: PubChem BioAssay
